Several values for one entry are separate records, joined by “and”; a condition that tells them apart may be missing. Identical values can stand only once. Among all 260,000 compounds or so, about 1,500 (0.58%) were called active. Inconclusive results (about 5%) are left out.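 Rule for the calls: active = inhibition above a set limit at one or more doses, reproduced on every date tested; inconclusive = results disagree between test dates, or hit never tested in dose response; inactive = the rest.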 Only a sample is shown. Potency and affinity values are given separately.
Target: Virion infectivity factor (Human immunodeficiency virus type 1 group M subtype B (isolate BH10)) + Virion infectivity factor (Human immunodeficiency virus type 1 group M subtype B (isolate BRU/LAI)) + Virion infectivity factor (Human immunodeficiency virus type 1 group M subtype B (isolate PCV12)) + Virion infectivity factor (Human immunodeficiency virus type 1 group M subtype B (isolate HXB2)) + DNA dC->dU-editing enzyme APOBEC-3G (Homo sapiens) (UniProt P69720+P69721+P69722+P69723+Q9HC16)
Experiment: HIV-1 Vif–A3G interaction blockers – biochemical, TR-FRET, GST-Vif 1-94, biotin-A3G peptide, dose response retest, primary screen (AID 1117319);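 note: Vif residues 1-94 fused to GST binding biotinylated APOBEC3G peptide 110-148; 0% = full assay without inhibitor and 100% = GST in place of GST-Vif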
Conditions: TR-FRET GST-Vif / biotin-A3G peptide binding; stronger effect = higher value

inhibition, inactive:
O=C(NCC1CCCO1)c1ccc(CS(=O)(=O)c2ccc(Cl)cc2)o1 (stereo not drawn) 0.48%
Cc1ccc(CC(=O)NNC(=O)c2cccs2)cc1C -2.08%
O=c1cc(CO)oc(C(Nc2ccccn2)c2ccc(C(F)(F)F)cc2)c1O (stereo not drawn) 10.8%
COc1ccc(C(Nc2ccccn2)c2oc(CO)cc(=O)c2O)cc1 (stereo not drawn) 20.9%
CN(c1ccccc1)S(=O)(=O)c1ccc(C(=O)NCC2CCCO2)cc1 (stereo not drawn) 6.12%
CCOc1ccc2c(c1)n([O-])c1c([n+]2=O)CCCC1 23.4%
Cc1ccc2c(c1)n([O-])c1c([n+]2=O)CCCC1 1.62%
O=[n+]1c2c(n([O-])c3c1CCCC3)CCCC2 3.36%
O=[n+]1c2c(n([O-])c3ccccc31)CCCC2 9.07%
O=[n+]1c2c(n([O-])c3cc(Br)ccc31)CCCC2 30%
O=[n+]1cc(-c2ccc(Br)cc2)n([O-])c2c1CCC2 3.02%
O=[n+]1c2c(n([O-])c3cc(F)c(N4CCCC4)cc31)CCC2 25.7%
O=[n+]1c2c(n([O-])c3cc(F)ccc31)CCCC2 11.7%
Cc1ccc2oc3nc(C)c(C(=O)O)cc3c(=O)c2c1 3.05%
CCN(CC)CCn1c(=S)[nH]c2cc(C(=O)NCCc3ccc(OC)c(OC)c3)ccc2c1=O -5.2%
S=c1[nH]nc2nnc3ccccc3n12 -8.57%
COCCN1C(=O)c2[nH]nc(-c3ccccc3O)c2C1c1ccc(OC)cc1 (stereo not drawn) 4.2%
CCOC(=O)C1=C(C)N(C)C(=S)NC1c1cc(OC)ccc1OC (stereo not drawn) 29.4%
Cc1ccc(NC(=O)N2CCC(C(=O)Nc3ccc(C)cc3C)CC2)cc1 -2.75%
COC(=O)C1CCN(S(=O)(=O)c2c[nH]c(=O)[nH]c2=O)CC1 -3.67%
CC(C)CN(CC(C)C)S(=O)(=O)N1CCC(C(=O)N2CCc3ccccc3C2)CC1 10.1%
O=C(CSc1ccc2nnc(-c3ccccn3)n2n1)N1CCOCC1 5.93%
CCOC(=O)C=Nc1c(N)n(C)c(=O)n(C)c1=O -1.01%
CCCCSc1c(C)c2cc3c(cc2[nH]c1=O)OCO3 -11.4%
COc1cc(C(=O)NC(=S)NCc2ccco2)cc(OC)c1OC 5.31%
COc1cc(C(=O)NCc2ccco2)cc(OC)c1OC -2.63%
N#CC1=C(N)OC2=C(CC/C2=C\c2ccccc2)C1c1ccccc1 (stereo not drawn) 22.4%
Cc1ccc(/C=C2\CCC3=C2OC(N)=C(C#N)C3c2ccc(C)cc2)cc1 (stereo not drawn) 20.9%
CCOC(=O)N1CCN(C(=O)CN(Cc2ccccc2)S(=O)(=O)c2ccc(OC)c(Cl)c2)CC1 -0.5%
O=C(OCc1nc2scc(-c3ccccc3)c2c(=O)[nH]1)c1cc([N+](=O)[O-])ccc1Cl 1.37%
CCN(CC)CCNC(=O)Cn1nc(Cc2cccnc2)c2ccccc2c1=O -0.43%
O=C(Nc1cccc2c1CCCC2)C1CCCN(S(=O)(=O)c2cccc3nonc23)C1 (stereo not drawn) 22.9% and -4.27%
N#CC1=C(Nc2ccccc2)SC=C(c2ccccc2)N=C1N1CCOCC1 23.5%
N#CC1=C(Nc2ccccc2)SC=C(c2ccc(F)cc2)N=C1N1CCOCC1 -6.08%
COc1ccc(CCNC(=O)CC(Cc2ccc(C)cc2)C(=O)O)cc1OC (stereo not drawn) -5.29%
CCc1ccc(C(=O)COC(=O)c2cnc(C)cn2)cc1 2.17%
COc1ccc(N=C2S/C(=C\c3ccc(C)s3)C(=O)N2CC(C)C)cc1 -0.05%
CCCN1C(=O)/C(=C/c2ccc(C)o2)SC1=Nc1ccc(OC)cc1 23.9%
Cc1cccc(Cc2ccc(Cl)nn2)c1 3.42%
COc1cc(CCCN2C(=O)C(=O)NC[C@@H]2c2ccccc2)cc(OC)c1OC -0.8%
COc1cccc(CN2CCN(Cc3cccc4nonc34)CC2CCO)c1 (stereo not drawn) -3.03%
Cc1ccccc1CN1C[C@@H]2C[C@@H](c3cn[nH]c3-c3ccc(F)cc3)N3CCC[C@@]23C1=O 6.1%
CN1CCN(c2nc3ccccc3nc2NS(=O)(=O)c2ccc(Br)cc2)CC1 4.67%
O=S(=O)(Nc1nc2ccccc2nc1N1CCN(c2ccccc2)CC1)c1ccc(F)cc1 10.6%
CC(C)CNC(=O)COCc1cc(-c2ccc3c(c2)OCO3)on1 5.26%
COc1ccc(Cl)cc1C(=O)OCC(=O)NC(=O)c1cccn1C -9.04%
COc1ccc(S(=O)(=O)N2CCCC2CNC(=O)C(=O)NCc2ccccc2)cc1 (stereo not drawn) -0.59%
CCC(=O)NCC(c1ccco1)N1CCN(c2ccc(OC)cc2)CC1 (stereo not drawn) 2.46%
CCc1ccc(C(=O)Nc2cc(C)ccc2F)s1 -4.32%
O=C1NCCc2c1[nH]c1ccccc21 18.5%
c1ccc2c3c([nH]c2c1)CCNC3 -5.47%
COc1cc2[nH]c(=O)n(CCCCCC(=O)N3CCN(c4ccccn4)CC3)c(=O)c2cc1OC -2.43% and 26.2%
CCC(=O)N1CC2(CC(c3cccc(NC(=O)CC(c4ccccc4)c4ccccc4)c3)=NO2)C[C@H]1C(N)=O (stereo partly drawn) 4.04%
Cc1cccc(-n2c(SCC(=O)NCc3ccc4c(c3)OCO4)nc3ccccc3c2=O)c1 19.8%
COc1ccccc1-n1c(SCC(=O)c2ccc(O)cc2O)nc2cc([N+](=O)[O-])ccc21 11.3%
CC(Sc1nc2cc([N+](=O)[O-])ccc2n1-c1ccc(F)cc1)C(=O)NCc1ccc2c(c1)OCO2 (stereo not drawn) -9.4%
O=C(CSc1nc2ccccc2c(=O)n1-c1ccccc1)NCc1ccc2c(c1)OCO2 -2.26%
O=C(CN1CCN(c2ccccc2)CC1)c1c[nH]c2ccccc12 -7.04%
COc1cccc(/C=C2\Oc3cc(OC(=O)N4CCOCC4)ccc3C2=O)c1 0.99%
O=C(CN(CCO)Cc1ccccc1)N1CCN(S(=O)(=O)c2ccccc2)CC1 0.45%
C/C=C/c1ccc(OCCCn2cncn2)c(OC)c1 -2.59%
COC(=O)C1=C(C)NC(C)=C(C(=O)OC)C1c1cc2cc(C)ccc2[nH]c1=O -2.33%
COc1ccc(C2C(C#N)=C(N)Oc3c2ccc2cccnc32)cc1OC (stereo not drawn) 18.2%
Cc1ccc(C(=O)Nc2ccc3[nH]c(=O)[nH]c3c2)c(C)c1 -1.2%
C=CCn1c(SCc2nc3ccccc3[nH]2)nnc1-c1cccc(OC)c1 7.4%
Cc1nc2ccc(S(=O)(=O)NCC(=O)NCCN3CCCCCC3)cc2s1 -0.42%
Cc1nc(N2CCOCC2)c2c3c(sc2n1)CCC3 -7.05%
CSc1nc(N2CCOCC2)c2c3c(sc2n1)CCCC3 2.91%
C=CCN(C(=O)c1csnn1)C(C(=O)NC(C)(C)C)c1ccncc1 (stereo not drawn) 8.31%
O=C(c1ccc(CNS(=O)(=O)c2ccccc2)cc1)N1CCN(c2ccccn2)CC1 5.22%
Oc1[nH]c2ccccc2c1N=Nc1ccc(F)cc1 -2.74%
Oc1ccc2ccccc2c1N=Nc1ccc(F)cc1 7.15% and 5.32%
CCOC(=O)CC(NC(=O)c1cccs1)c1ccc(C)cc1 (stereo not drawn) -0.96%
CCCCOc1ccccc1C1NC(=O)CCC1[N+](=O)[O-] (stereo not drawn) -4.07%
O=C(Cc1cccs1)N/N=C/C=C/c1ccccc1 4.16%
COc1ccccc1/C=C/C=N/NC(=O)Cc1cccs1 -10.6%
O=C(CNC(=O)c1cccs1)N/N=C/c1ccco1 10.8%
O=C(N/N=C/C=C\c1ccco1)c1cccs1 2.49%
O=C(c1ccncc1)N1N=C(C2CC2)CC1(O)C(F)(F)F (stereo not drawn) -2.38%
CCOC(=O)c1c(C)oc(=O)c(CC)c1O -0.93%
Cc1ccc(S(=O)(=O)N2C[C@H]3C(=O)C[C@@H](c4ccc(Cl)cc4)N(S(=O)(=O)c4ccccc4C)[C@H]3C[C@H]2c2ccccc2)cc1 -0.22%
O=C(CSCc1c(Cl)cccc1Cl)NN=C1CCCC1 15.1%
CCOC(=O)C1CCCN(c2c(NCC3CCCN3CC)c(=O)c2=O)C1 (stereo not drawn) 1.77%
CC(=O)N1Cc2ccccc2CC1C(=O)NCc1ccccc1F (stereo not drawn) 0.3%
C=CCNC(=O)c1ccc2nc(-c3ccccc3)c(-c3ccccc3)nc2c1 -4.35%
CCOCCCNC(=O)c1ccc2nc(-c3ccc(OC)c(OC)c3)c(-c3ccc(OC)c(OC)c3)nc2c1 -0.07%
O=C(NC1CCCCC1)c1cc(-c2ccco2)on1 2.76%
O=C(O)c1ccc2nc(-c3ccco3)c(-c3ccco3)nc2c1 -0.3%
CCc1nc2ccc(C(=O)NCc3ccco3)cc2nc1CC 3.69%
O=C(NCCO)c1ccc(Cl)c(Cl)c1 -3.78%
CCCNC(=O)c1ccc2nc(-c3ccccc3)c(-c3ccccc3)nc2c1 -1.93%
CCc1nc2ccc(C(=O)NCCc3ccco3)cc2nc1CC 9.44%
CC(=O)Nc1ccccc1S(=O)(=O)CC1CC1(Cl)Cl (stereo not drawn) 4.64%

— PubChem BioAssay AID1117319 (Southern Research Institute, 2015)
